Inconclusive results are not listed. Unmarked numbers belong to inactive results. Active and inactive are the calls of the source. The call rests on the fitted dose curve; in most records, active means well fitted inhibition curve with a large enough effect in the repeat runs; inconclusive means weak or mixed curves; inactive means no such curve, though single readings can be large or run the other way. *1 amine or outer side, *2 acyl side, *3 side chain or, on linkers, in order; H or OH if unused. Where a SMILES comes first, the peptide text is derived from it. Bridges are numbered along the chain shown (N, C = ends). [ ]: non-standard residue; d: D form. The star is where a group is joined. ξ: configuration not given here. X10 = NC1=NCCC(C(N[*:1])C(=O)[*:2])N1; ΔAla(3-NHCONH2) = NC(=O)NC=C(N)C(=O)O; ξβ3hOrn = NCCCC(N)CC(=O)*; Dap = NC[CH](N)C(=O)O

Sequence of Cytochrome P450 2C9 (Homo sapiens) (P11712 whole entry, looked up): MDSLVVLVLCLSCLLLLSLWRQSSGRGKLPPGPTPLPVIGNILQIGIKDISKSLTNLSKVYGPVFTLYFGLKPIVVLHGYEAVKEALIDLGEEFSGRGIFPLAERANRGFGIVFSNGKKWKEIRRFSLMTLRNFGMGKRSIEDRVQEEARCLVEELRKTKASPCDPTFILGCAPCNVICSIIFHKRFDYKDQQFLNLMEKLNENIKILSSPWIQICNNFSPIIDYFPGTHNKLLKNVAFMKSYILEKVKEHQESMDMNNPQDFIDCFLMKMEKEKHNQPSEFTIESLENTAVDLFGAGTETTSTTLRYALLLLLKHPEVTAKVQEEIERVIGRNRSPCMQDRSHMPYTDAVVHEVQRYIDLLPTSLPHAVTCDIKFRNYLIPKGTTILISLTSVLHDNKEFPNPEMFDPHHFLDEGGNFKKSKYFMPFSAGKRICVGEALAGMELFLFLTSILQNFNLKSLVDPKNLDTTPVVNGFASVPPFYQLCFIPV

For one experiment, the target named is Cytochrome P450 3A4 (Homo sapiens) (UniProt P08684). Kind of experiment: Cytochrome P450 family 3 subfamily A member 4 (CYP3A4) small molecule antagonists: luciferase qHTS assay (AID 1645841). Further: nearly all actives have a fitted effect of over 45% in size. To be noted: P450-Glo CYP3A4 enzyme assay, luciferin luminescence; series mostly up to 57.4 µM; activity change, negative = inhibition: at the top concentration. The method in brief: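 P450-Glo CYP3A4 enzyme with proluciferin substrate was preincubated with DMSO-dissolved compounds for 10 min at room temperature. NADPH regeneration solution started a 1 h reaction. Detection reagent stopped it, and luminescence was read after 20 min.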
Sequence of Cytochrome P450 3A4 (Homo sapiens) (P08684 whole entry, looked up): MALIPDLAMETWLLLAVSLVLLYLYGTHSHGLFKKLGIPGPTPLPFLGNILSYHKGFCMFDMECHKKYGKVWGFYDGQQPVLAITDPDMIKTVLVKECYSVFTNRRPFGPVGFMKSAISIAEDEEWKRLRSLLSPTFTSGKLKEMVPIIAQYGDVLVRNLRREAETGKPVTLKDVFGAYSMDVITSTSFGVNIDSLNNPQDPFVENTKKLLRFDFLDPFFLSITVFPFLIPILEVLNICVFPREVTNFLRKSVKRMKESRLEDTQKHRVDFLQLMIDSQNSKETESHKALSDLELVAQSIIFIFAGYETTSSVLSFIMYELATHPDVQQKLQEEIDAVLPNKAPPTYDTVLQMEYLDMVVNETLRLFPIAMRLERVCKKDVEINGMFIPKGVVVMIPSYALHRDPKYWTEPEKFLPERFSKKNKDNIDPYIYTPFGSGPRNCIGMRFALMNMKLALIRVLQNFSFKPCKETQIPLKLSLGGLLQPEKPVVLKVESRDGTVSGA
Regarding `CCOC(=O)c1ccc(OCCN2C[C@H](O)[C@@H](O)[C@H](O)[C@H]2CO)cc1`, the “activity change, negative = inhibition” value was 25.9%. Consider `NCCCC(N)CC(=O)NCC1NC(=O)C(CO)NC(=O)C(N)CNC(=O)C(C2CCN=C(N)N2)NC(=O)C(=CNC(N)=O)NC1=O` (stereo not drawn) (H-[Dap]S[Dap](ξβ3hOrn)[ΔAla(3-NHCONH2)][X10]; lactam 1-C; configuration not given here), for which the activity change, negative = inhibition was -11.7% [at 0.91 µM]. On to `CN(C)[C@@H]1C(=O)C(C(N)=O)=C(O)[C@@]2(O)C(=O)C3=C(O)c4c(O)cccc4C[C@H]3C[C@@H]12`, for which the “activity change, negative = inhibition” value is -6.97%.

Consider `N=C(N)c1ccc(OCCCOc2ccc(C(=N)N)cc2)cc1`, for which the “activity change, negative = inhibition” value was 37.6%.

A further experiment concerns the target Cytochrome P450 2C9 (Homo sapiens) (UniProt P11712). Kind of experiment: Cytochrome P450 family 2 subfamily C member 9 (CYP2C9) small molecule antagonists: luciferase biochemical (cell-free) qHTS assay (AID 1645842). Further: nearly all actives have a fitted effect of over 55% in size. Further: potency means the concentration at half of the fitted maximal effect. On activity change, negative = inhibition: on the % scale 0 is the no-effect control and ±100 the full control effect. The note with it: P450-Glo CYP2C9 enzyme assay, luciferin luminescence; series mostly up to 57.4 µM; activity change, negative = inhibition: at the top concentration. The method in brief: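 P450-Glo CYP2C9 system: proluciferin substrate with enzyme in mix containing 0.4% BSA, 10 min at room temperature, then NADPH regeneration solution added and incubated 1 h at 37C. Detection reagent stopped reaction; luminescence read after 20 min as RLU.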
For orientation: Quantitative high-throughput screening tests each substance at several concentrations.
`CN1C(CSCC(F)(F)F)Nc2cc(Cl)c(S(N)(=O)=O)cc2S1(=O)=O` (configuration not stated): the “activity change, negative = inhibition” value is -10.8%. On to `CCOC(=O)c1ccc(OCCN2C[C@H](O)[C@@H](O)[C@H](O)[C@H]2CO)cc1`, for which the “activity change, negative = inhibition” value is 6.62%.

Take `CC(=O)Nc1ccn(C2COC(COC(=O)c3ccccc3)O2)c(=O)n1` (configuration not stated): the “activity change, negative = inhibition” value was -5.46%. For the molecule `Cc1cnc(NS(=O)(=O)c2ccc(N)cc2)nc1`, the “activity change, negative = inhibition” value was 23.8%. In the case of `CNC(=O)c1c(I)c(NC(C)=O)c(I)c(C(=O)O)c1I`, the “activity change, negative = inhibition” value is 10.2%.

Turning to `Nc1nc(=O)n([C@@H]2O[C@H](CO)[C@@H](O)[C@@H]2F)cc1I`, the “activity change, negative = inhibition” value is 11.2%. As for `CC(=O)OC[C@H]1O[C@@H](OC(C)=O)[C@H](OC(C)=O)[C@@H]1OC(C)=O`, the “activity change, negative = inhibition” value is 13.4%. For `NCCCC(N)CC(=O)NCC1NC(=O)C(CO)NC(=O)C(N)CNC(=O)C(C2CCN=C(N)N2)NC(=O)C(=CNC(N)=O)NC1=O` (stereo not drawn) (H-[Dap]S[Dap](ξβ3hOrn)[ΔAla(3-NHCONH2)][X10]; lactam 1-C; configuration not given here), the activity change, negative = inhibition was 7.44% [at 0.91 µM].

As to `O=C(CCCl)NCc1ccccc1`, the “activity change, negative = inhibition” value is 13.9%. Consider `N#CC1(c2ccc(F)cc2)CCC(=O)CC1`, for which the “activity change, negative = inhibition” value was 7.58%.

With `COC(=O)CCCCC(CCSS/C(CCO)=C(\C)N(C=O)Cc1cnc(C)nc1N)SC(C)=O` (configuration not stated), the “activity change, negative = inhibition” value is -8.25%.

For the molecule `CCCOc1ccc2c(c1)CC[C@@H]1[C@@H]2CC[C@]2(C)C(OC)CC[C@@H]12` (some centres not stated), the Potency was 19.5 µM (active). As for `CN(C)CCCOC1(Cc2ccccc2)CCCCCC1`, the “activity change, negative = inhibition” value was 5.43%. Take `O=C(C1CCCCC1)N1CC(=O)N2CCCc3ccccc3C2C1` (configuration not stated): the Potency is 6.17 µM (active).

On to `CCCCOC(=O)CCCCCCCCC(=O)OCCCC`, for which the Potency was 19 µM (active).

Take `CC(=O)Nc1c(I)c(NC(C)=O)c(I)c(C(=O)O)c1I`: the “activity change, negative = inhibition” value was 5.9%.

On to `CN(C)[C@@H]1C(=O)C(C(N)=O)=C(O)[C@@]2(O)C(=O)C3=C(O)c4c(O)cccc4C[C@H]3C[C@@H]12`, for which the “activity change, negative = inhibition” value is -0.126%.

Take `CC1(C)S[C@@H]2[C@H](NC(=O)C(c3ccccc3)S(=O)(=O)O)C(=O)N2[C@H]1C(=O)O` (some centres not stated): the “activity change, negative = inhibition” value was 6.7%. Regarding `CC(C)(C)C1CCC(CC2=C(O)c3ccccc3C(=O)C2=O)CC1` (configuration not stated), the Potency was 3.89 µM (active). On to `O=P(O)(O)OCC(O)CO` (configuration not stated), for which the “activity change, negative = inhibition” value was 2.32%. For `CC(=O)O[C@@H]1C(=O)O[C@@H]2[C@H]1OC(=O)[C@@H]2OC(C)=O`, the “activity change, negative = inhibition” value is 3.58%. Same read-out and setting: as for `CC(C)C[C@H](NC(=O)CNC(=O)[C@H](Cc1ccc(O)cc1)NC(=O)[C@H](CO)NC(=O)[C@H](Cc1c[nH]c2ccccc12)NC(=O)[C@H](Cc1cnc[nH]1)NC(=O)[C@@H]1CCC(=O)N1)C(=O)N[C@@H](CCCN=C(N)N)C(=O)N1CCC[C@H]1C(=O)NCC(N)=O` (stereo in doubt), the figure is -11.3%; as for `Brc1ccccc1-c1ccccc1`, 6.5% [at 115 µM]. The same measure, in the same setting: as for `COC(=O)c1cc(Cl)c(NC(C)=O)cc1OC`, the figure is 15.6%; as for `NC(=O)NS(=O)(=O)c1ccc(Cl)cc1`, 15.3%; as for `OC[C@]1(O)OC[C@@H](O)[C@H](O)[C@@H]1O`, 11.6%. Consider `O=C1CC[C@H](C(=O)N2CCCCC2)N1`, for which the “activity change, negative = inhibition” value is 0.791%.

For the molecule `CCOC(=O)C(O)c1ccccc1` (configuration not stated), the “activity change, negative = inhibition” value was 12%.
